Structures can show the parent of a compound that is named as a salt. ± gives the standard deviation of the averaged measurements.
Test system: A549
Experiment: relative viability (normalised to negative control = 1, bortezomib = 0) (fraction); higher = less cytotoxic
Conditions: inflammatory serum-free RHB-A with cytokines + LPS, 5 d + 24 h CellTiter-Blue
Description: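 A549 KRAS-mutant NSCLC cells, pre-treated 5 µM GSK126 or vehicle (DMSO), were seeded at 250 cells/well in 384-well plates in serum-free RHB-A medium with inflammatory cytokines/LPS and treated with Selleck kinase inhibitor and NCI oncology compounds at 30 or 300 nM in triplicate, refreshed at 48 h. Viability was read by CellTiter-Blue after 5 d plus 24 h and normalised per plate with cellHTS2 (mean of bortezomib positive control = 0, mean of negative control = 1).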

[1] = compound 30 nM, GSK126 pretreatment: 5 uM GSK126
[2] = compound 30 nM, GSK126 pretreatment: none (vehicle)
[3] = compound 300 nM, GSK126 pretreatment: 5 uM GSK126
[4] = compound 300 nM, GSK126 pretreatment: none (vehicle)

CCN1CCN(Cc2ccc(-c3cc4c(N[C@H](C)c5ccccc5)ncnc4[nH]3)cc2)CC1
relative viability [1]: 0.695 ± 0.092 | relative viability [2]: 0.693 ± 0.028 | relative viability [3]: 0.446 ± 0.042 | relative viability [4]: 0.414 ± 0.068

O=C(CCBr)N1CCN(C(=O)CCBr)CC1 [Pipobroman]
relative viability [1]: 0.735 ± 0.045 | relative viability [2]: 0.705 ± 0.026 | relative viability [3]: 0.725 ± 0.096 | relative viability [4]: 0.822 ± 0.12

C=CC(=O)Nc1cccc(Oc2nc(Nc3ccc(N4CCN(C)CC4)cc3OC)ncc2Cl)c1
relative viability [1]: 0.978 ± 0.051 | relative viability [2]: 0.897 ± 0.034 | relative viability [3]: 0.782 ± 0.086 | relative viability [4]: 0.87 ± 0.095

Cc1ccc(Nc2nccc(N(C)c3ccc4c(C)n(C)nc4c3)n2)cc1S(N)(=O)=O [Pazopanib Hydrochloride]
relative viability [1]: 0.972 ± 0.12 | relative viability [2]: 0.935 ± 0.081 | relative viability [3]: 1.11 ± 0.096 | relative viability [4]: 1.09 ± 0.12

CC[C@H](CO)Nc1nc(NCc2ccccc2)c2ncn(C(C)C)c2n1 [ROSCOVITINE; Roscovitine(CYC202); Roscovitine]
relative viability [1]: 0.929 ± 0.16 | relative viability [2]: 0.873 ± 0.12 | relative viability [3]: 0.963 ± 0.063 | relative viability [4]: 0.902 ± 0.088

Cc1ccc(S(=O)(=O)Nc2nc3ccccc3nc2Nc2ccc3nsnc3c2)cc1
relative viability [1]: 0.8 ± 0.092 | relative viability [2]: 0.774 ± 0.06 | relative viability [3]: 0.748 ± 0.14 | relative viability [4]: 0.842 ± 0.06

CCOc1cc2ncc(C#N)c(Nc3ccc(F)c(Cl)c3)c2cc1NC(=O)/C=C/CN(C)C [Pelitinib]
relative viability [1]: 0.562 ± 0.038 | relative viability [2]: 0.504 ± 0.012 | relative viability [3]: 0.0719 ± 0.015 | relative viability [4]: 0.0851 ± 0.02

Cc1csc(-c2nnc(Nc3ccc(Oc4ncccc4-c4ccnc(N)n4)cc3)c3ccccc23)c1
relative viability [1]: 0.692 ± 0.11 | relative viability [2]: 0.593 ± 0.11 | relative viability [3]: 0.512 ± 0.076 | relative viability [4]: 0.441 ± 0.061

Cc1nc(NC(=O)N2CCC[C@H]2C(N)=O)sc1-c1csc(C(C)(C)C)n1
relative viability [1]: 0.809 ± 0.045 | relative viability [2]: 0.869 ± 0.085 | relative viability [3]: 0.704 ± 0.044 | relative viability [4]: 0.784 ± 0.059

COc1cc2c(Nc3ccc(NC(=O)c4ccccc4)cc3)ncnc2cc1OCCCN1CCOCC1
relative viability [1]: 1.04 ± 0.053 | relative viability [2]: 0.992 ± 0.1 | relative viability [3]: 0.963 ± 0.07 | relative viability [4]: 0.9853 ± 0.0095

From the supplement of paper PMC6279402
